Screen size: about 4,800 compounds; about 410 (8.5%) showed an effect of 50% or more. This excerpt belongs to a sample that is enriched for strong results.
Test system: Plasmodium falciparum
Assay: Confirmatory screen in NF54 pLDH assay, in single point, at 2uM, 72h
Format: functional, Erythrocyte
Conditions: timepoint 72 hour

| Structure (SMILES) | % Inhibition |
| --- | --- |
| CC1CN(C)C(C)c2c1oc1ccc(N)cc21 (stereo unspecified) | -17% |
| CCOC(=O)c1c(CN2CCOCC2)n(-c2ccc(C)cc2)c2ccc(Oc3nccc(Nc4ccccc4)c3C#N)cc12 | 7% |
| CCc1ccc([C@H]2NCCc3[nH]cnc32)nc1 | 24% |
| CCn1ncc2ccc(N[C@@H](C)C3(O)CCOCC3)cc21 | 12% |
| CCCn1ccnc1-c1cn(Cc2cc3ccccc3[nH]2)nn1 | 54% |
| CC(C#N)CNCCC(C)c1ccccc1 (stereo unspecified) | 8% |
| C[C@@H](CNS(=O)(=O)c1ccco1)N(C)S(=O)(=O)c1ccco1 | 4% |
| COc1cccc(C(=O)Nc2noc(-c3cccc(OC)c3)c2-c2ccc(Cl)cc2)c1 | -19% |
| CC(C)c1ccc(S(=O)(=O)Nc2ccc3nc(NC(=O)c4ccccc4)sc3c2)cc1 | 6% |
| CC(C)(C)[C@H]1CCc2c(sc(NC(=O)C3(F)C(F)(F)C(F)(F)C(F)(F)C(F)(F)C3(F)F)c2C#N)C1 | 51% |
| COc1nc(-c2cccc(C(=O)NCC3CCOCC3)c2)ncc1F | 80% |
| COc1ccc(CC(=O)NCc2nnc3n2CCC3)cc1 | 9% |
| Cc1[nH]n(-c2nc(C(F)(F)F)cc(=O)[nH]2)c(=O)c1CCO | -9% |
| CC(C(=O)Nc1ncccn1)N1CCCC1Cn1cccn1 (stereo unspecified) | -8% |
| N#CC1(c2ccccc2)c2ccccc2C(=O)c2ccccc21 | -4% |
| COc1cc(=O)c(C(=O)NCCN2CCCCC2)nn1-c1ccc(F)cc1 | 0% |
| CN(CCCNC(=O)C(=O)Nc1ccn(C)n1)c1cccc(F)c1 | 10% |
| O=C(N[C@H](c1ccccc1)C1CC1)C(c1ccccc1)c1ccccc1 | 11% |
| CCc1ccc(NC(=O)[C@H]2CCCN(c3nc4cccnc4n(Cc4ccccc4)c3=O)C2)cc1 | -14% |
| Cc1ccc(-c2nn(Cn3nc(C)c(Cl)c3C)c(-c3ccc(C)cc3)c2Br)cc1 | -12% |
| COc1ccc(NC(=O)c2cc3c(C)nn(-c4ccccc4)c3s2)cn1 | 9% |
| Cc1ccn2c(CN3CCN([C@H]4CCN(Cc5ccccc5)C4)CC3)c(C)nc2c1 | 9% |
| CCOc1cc(Cl)c(Cl)c(C#N)c1OC(C)=O | 6% |
| CC1CC(c2ccccc2)CCN1C(=O)c1cc(C2CC2)on1 (stereo unspecified) | 6% |
| COc1ccc(-[n+]2c(-c3ccccc3)cn3c2CCC3)cc1 | 59% |
| O=C(COC(F)F)N1CCc2ccncc21 | -8% |

| Structure (SMILES) | % Inhibition |
| --- | --- |
| COCc1cc(F)ccc1NC(=O)NC1CCN(c2cc(C)nc(C)n2)CC1 | 5% |
| COc1ccc(CC(=O)NCCOCCO)cc1 | 8% |
| O=C(C[C@H]1CCN(S(=O)(=O)c2ccc(F)cc2F)C1)NCc1ccccc1 | 10% |
| C[C@@H](C(=O)NCCN1CCCCC1)N1C(=O)COc2ccc(C(=O)COc3ccccc3Cl)cc21 | -20% |
| O=C1CN(S(=O)(=O)c2ccc(C(F)(F)F)cc2)C2(CCCCC2)CN1CC1CC1 | -14% |
| O=C(NC1CCCCC1)c1nn(-c2ccccc2)c(=O)c2ccccc12 | -12% |
| CC1CCC2(CC1)N=C(c1ccccc1)C(=O)N2CC(=O)N[C@H]1CCc2ccccc21 (stereo partly specified) | -4% |
| COc1ccccc1CC(=O)N(c1nc(C)cs1)C1CC1 | -8% |
| COc1cc(CN(C)[C@H]2CCc3nnc(C4CCOCC4)n3CC2)cc(OC)c1 | 1% |
| Cc1cc(-c2ccccc2)cc(-c2ccccc2)c1-c1cc(-c2ccccc2)cc(-c2ccccc2)n1 | -3% |
| CCCC1(CNC(=O)Nc2nc(CS(C)(=O)=O)no2)CC1 | 6% |
| Cc1ccc(NC(=O)Nc2cc(C)ccc2N2CCCN(Cc3ccc(F)cc3)C2=O)cc1 | 30% |
| O=C(CCOCC(F)(F)F)Nc1ccc2c(c1)C(=O)NC2 | -5% |
| Cc1cnccc1NCCNCc1cccc(O)c1Cl | 101% |
| CN1CC[C@H](CN(C)Cc2ccc3cc(O)ccc3c2)C1 | 36% |
| COCCCNC(=O)c1cncc(Br)c1 | -2% |
| Cc1nn(Cc2ccccc2)c2nc(C3CC3)cc(C(=O)N3CCOCC3)c12 | 1% |
| Brc1cnn(Cc2cnc(NC3C4CCOC4C34CCC4)s2)c1 (stereo unspecified) | 4% |
| COc1ccc(S(=O)(=O)N(c2onc(C)c2Cl)S(=O)(=O)c2ccc(OC)c(OC)c2)cc1OC | 4% |
| Cc1c(F)cccc1NC(=O)N1CCN(C2=CC3=N[C@@H](C)CN3C=N2)CC1 | 54% |
| Cc1cc([C@H](Nc2ccccn2)c2ccccc2)c(NC(=O)c2ccccc2)s1 | 3% |
| O=C(NCCc1cccs1)c1cnn2c(-c3ccc4c(c3)OCO4)ccnc12 | -8% |
| CCOC(=O)c1c(CN2CCCC2)n(C)c2cc(-c3cccnc3)c(O)c(Cn3ccnc3)c12 | 68% |
| CCc1ccc(NC(=O)c2c(C)sc3ncnc(N4CCCCC4)c23)cc1 | 12% |
| CCc1c(NC(=O)[C@@H](C)C2CC2)nnn1CCc1ccc(OC)cc1 | 12% |
| CC(C)C(=O)N1N=C(C(C)C)C[C@]1(O)C(F)(F)F | 13% |

| Structure (SMILES) | % Inhibition |
| --- | --- |
| c1ccc2c[n+](Cc3ccc4ccccc4n3)ccc2c1 | 47% |
| N#Cc1cc(N2CCc3ccccc3C2)nc2ccccc12 | 8% |
| Cc1ccc(CN2CCS(=O)(=O)CC2)o1 | -13% |
| O=C1c2ccccc2C(=O)N1CCc1csc(Cn2cncn2)n1 | 10% |
| CCC1CC(CC(=O)NS(=O)(=O)c2ccnn2C)CCO1 (stereo unspecified) | 0% |
| O=C(NC(Cn1ccccc1=O)c1ccccc1)C1CCOC1 (stereo unspecified) | 7% |
| CCOCC(=O)Nc1ccc(OC(F)(F)F)cc1 | -14% |
| c1ccc(-c2cn[nH]c2N2CCNCC2)cc1 | -16% |
| Cc1ccc(OCc2cccc(C(=O)N3CCC[C@@H]3CN3CCCCC3)c2)cn1 | 9% |
| O=c1nc2n(nc1-c1ccccc1)C1(CCC1)Nc1ccccc1-2 | 60% |
| O[C@H]1CNCC[C@@H]1Nc1cc(-c2ccccc2)nc2ccccc12 | 76% |
| COc1cc(C(=O)Nc2scnc2C)cc(OC)c1OC | 7% |
| CCOc1c(Br)cc(Cl)cc1NCC(=O)NC(=O)NC | 14% |
| Cc1ccc(-c2ccnc3c(C(=O)NC4CC4)cnn23)cc1C | 4% |
| Cc1cc(C(=O)Nc2cc(C)nn2C)nc(N(C)C)n1 | 8% |
| CCn1cc(-c2nc(-c3ccccc3C)no2)c(=O)c2cc(F)c(N3CCCCC3)cc21 | 42% |
| Oc1cccc(CN[C@H]2CCCc3occc32)c1Cl | 83% |
| Cc1ccc(CCC(=O)N2CC[C@H](C)S(=O)(=O)CC2)s1 | 9% |
| NC(=O)c1ccc(C(F)(F)F)n(C[C@H](O)c2cc(Cl)ccc2Cl)c1=O | 60% |
| Cc1c(NC(=O)c2ccc(-c3cccc(F)c3)o2)cccc1-c1nc2ncccc2o1 | -2% |
| C[C@H]1C(=O)N(C)C[C@@H](CNS(=O)(=O)c2ccccc2)N1Cc1cccnc1 | 9% |
| N#Cc1c(CN(CCn2cccn2)Cc2cn3ccccc3c2C#N)cn2ccccc12 | -22% |
| CC(=O)c1ccc(NC(=O)Cn2c(-c3ccccc3)nc(C)cc2=O)cc1 | 10% |
| COC(=O)[C@@H]1[C@@H](NC(=O)C2CCCC2)CCN1C(C)=O | 1% |
| COc1cccc(CC(=O)N2CCc3nc(N4CCC(C)CC4)nc(Oc4ccccc4OC)c3C2)c1 | 61% |
| Clc1ccc(COc2ccc(CNC3CCCCC3)cc2Br)cc1 | -12% |

| Structure (SMILES) | % Inhibition |
| --- | --- |
| CN1CCN([C@H]2CCN(c3ccnc4ccc(Cl)cc34)C[C@H]2CCCO)CC1 | 60% |
| O=C(O)c1cc(C=Cc2ccc3ncccc3c2)ncn1 | 11% |
| O=C(NCC1CCCCC1)c1cn[nH]c1-c1ccccc1 | 6% |
| Clc1cccc(N2CCN(Cc3nc(-c4ccco4)no3)CC2)c1 | -1% |
| Cc1c(CN(C)C(=O)Cn2ncc(Br)c2C)cnn1C | 4% |
| COc1cccc(-c2nc(C)c(C(=O)Nc3nc(C(C)C)n[nH]3)s2)c1 | 10% |
| Cc1cnc(C2CCN(C(=O)[C@@H]3CNC(=O)O3)CC2)s1 | 2% |
| O=C1CCC(C(=O)N2CCC[C@H]2c2ccncc2)=NN1c1ccccc1 | -11% |
| Clc1ccc2c(c1)CC[C@@H]2NCc1nnc2n1CCC2 | 3% |
| CCCCN(CC)c1ncc(C(=O)Nc2ccc(OCC)cc2)c(N)n1 | 15% |
| CCc1nnc2c(S(=O)(=O)Nc3cc(F)cc(F)c3)cccn12 | 9% |
| CCc1nn2c(c1-c1ccc(C)cc1)NC(=O)C[C@H]2C(=O)O | 12% |
| Cc1nn(C)c(C)c1CNc1ccc2c(c1)CCC(=O)N2 | -13% |
| O=C(O)C1CCC(=O)N(C2CC2)C1c1ccccc1 (stereo unspecified) | 10% |
| N#CC1(O)C(C2COC3(CCCCC3)O2)OC2OC3(CCCCC3)OC21 (stereo unspecified) | 10% |
| Nc1nc(C2CC(N)C2)cc(N2CCC(Oc3ccccc3Cl)CC2)n1 (stereo unspecified) | 65% |
| Cc1[nH]c2ccnn2c(=O)c1CC(=O)N1CC[C@H](C)c2cccc(O)c21 | 2% |
| Cc1ccc(S(=O)(=O)Nc2c(S(=O)(=O)c3ccc(C)cc3)c3nc4ccccc4nc3n2C[C@H]2CCCO2)cc1 | 8% |
| O=c1[nH]c2cc3c(cc2c(=O)n1Cc1nc(-c2ccc(Cl)cc2)no1)OCO3 | 9% |
| CN1CCC[C@H](C(=O)Nc2nc(C3CC3)cs2)C1 | -2% |
| Cc1cc(Cn2c(=O)n(Cc3ccccc3)c3ccncc32)on1 | 7% |
| O=C(Cn1nc(C2CC2)nc1C1CC1)N1CCOCC1 | 11% |
| Cc1cccc(NC(=O)N2CCCCCC2)n1 | 6% |

From ChEMBL document CHEMBL4888484, “Replenishing the malaria drug discovery pipeline: Screening and hit evaluation of the MMV Hit Generation Library 1 (HGL1) against asexual blood stage Plasmodium falciparum ,using a nano luciferase reporter read-out” (2022)
